“And” between values parts separate entries of the source, which are not always exact repeats. Identical values can stand only once. Inconclusive results are not listed. Unmarked numbers belong to inactive results. The source made the active and inactive calls. Calls come from the whole dose curve; as a rule, active = well fitted inhibition curve with a large enough effect; inconclusive = small, poorly fitted or top-dose-only effect, or effect the other way; inactive = flat fitted curve, though single readings scatter.

The nature of the assay: qHTS Assay Multiplex Screening to Identify Dual Action Probes in a Cell Model of Huntington: Cytoprotection (Protease relase). The settings on record: PC12 HttQ103 cells, Cytotox-Glo protease release, 40 h; series mostly up to 46.1 µM; activity change, negative = inhibition: at the top concentration. The method in brief:
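Inducible PC12 line expressing HTT exon 1 (Q103)-GFP, induced with 100 nM tebufenozide (final) and treated with compounds. Cytoprotection read as released protease activity by Cytotox-Glo luminescence.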
Turning to `CCOC(=O)c1sc2nc(N3CCOCC3)c3c(c2c1N)CC(C)(C)N(C)C3`, the “activity change, negative = inhibition” value was 10%.
`CCOC(=O)c1noc(C)c1C(=O)Nc1cccc(F)c1`: the Potency is 7.08 µM (active).
On the same count and under the same terms, then `O=C(N/N=C/c1ccc(O)c(O)c1)c1ccc(CSc2cccc3cccnc23)cc1`, with 8.91 µM (active); and `C=C(C)C(=O)OCCCCCCOc1ccc(C(=O)O)cc1`, with 2.24 µM (active).
With `O=c1c2ccccc2nnn1CSc1ncnc2ccccc12`, the “activity change, negative = inhibition” value is -15.1%.
In the case of `Cn1nnnc1Sc1ncnc2scc(-c3ccc(F)cc3)c12`, the Potency is 15.8 µM (active).
Regarding `COc1cccc(-c2csc3ncnc(Sc4nnnn4C)c23)c1`, the Potency was 7.08 µM (active).
Regarding `Cn1nnnc1Sc1ncnc2scc(-c3ccccc3C(F)(F)F)c12`, the Potency was 20 µM (active).
On the same count and under the same terms, then `COc1ccc(-c2[nH]ncc2-c2ccc3c(c2)OCCO3)c(O)c1`, with 15.8 µM (active); and `COc1ccc2cc3cc(C(=O)N4CCN(c5ccccc5)CC4)oc3nc2c1`, with 2.24 µM (active).
On the same count and under the same terms, to `N#CCSc1nc2ccc(N3CCCCC3)cc2c(=O)n1Cc1ccccc1` belongs 22.4 µM (active); to `Cn1nnnc1Sc1ncnc2scc(-c3ccc4ccccc4c3)c12`, 10 µM (active).
In the case of `CN1C(=O)CC(Sc2ncccc2C(=O)O)C1=O` (stereo not drawn), the “activity change, negative = inhibition” value was 4.06%.
Take `Cn1nnnc1Sc1ncnc2scc(-c3ccc[nH]3)c12`: the Potency was 8.91 µM (active).
On the same count and under the same terms, then `COc1ccccc1-n1nnnc1S(=O)(=O)Cc1ccc(Cl)cc1`, with 14.1 µM (active).
On the same count and under the same terms, then `N#Cc1c(C(F)(F)F)cc(-c2cccc(Cl)c2)[nH]c1=O`, with 2.51 µM (active).
Turning to `Cc1[nH]nc2c1C(c1cccc(O)c1)C1=C(CC(C)(C)CC1=O)N2` (stereo not drawn), the “activity change, negative = inhibition” value is 3.18%.
For `Cn1nnnc1Sc1ncnc2scc(-c3cc4ccccc4o3)c12`, the Potency was 7.08 µM (active).
The same measure, in the same setting: to `Cn1nnnc1Sc1ncnc2scc(-c3cccc(F)c3)c12` belongs 11.2 µM (active); to `C=CCC(=O)OCCCCCCOc1ccc(C(=O)O)cc1`, 1.41 µM (active).
On the same count and under the same terms, then `Cn1nnnc1Sc1ncnc2scc(-c3cccc(C#N)c3)c12`, with 10 µM (active).
Take `CC(C(=O)O)c1ccc(CC2CCCC2=O)cc1` (stereo not drawn): the “activity change, negative = inhibition” value was -16.1%.
For `O=C1Cc2c([nH]c3ccc(Br)cc23)-c2ccccc2N1`, the Potency was 2.24 µM (active) and 3.55 µM (active).
Same read-out and setting: to `O=C(CNc1ccc(Oc2ccccc2)cc1)N1CCOCC1` belongs 14.1 µM (active).
Turning to `CCN(Cc1ccncc1)C(=O)c1cc(Br)cc(Br)c1O`, the “activity change, negative = inhibition” value is -3.22%.
Regarding `Cn1nnnc1Sc1ncnc2scc(-c3ccc(Br)cc3)c12`, the Potency was 7.08 µM (active).
Take `O=C(O)c1cc(=O)c2ccc(Cl)cc2[nH]1`: the “activity change, negative = inhibition” value was -5.11%.
Consider `O=C(NCc1ccco1)c1cc2ccc(O)cc2oc1=O`, for which the Potency is 2.82 µM (active).
